Assay results as given in article PMC7819943, “Rice protein-binding microarrays: a tool to detect cis-acting elements near promoter regions in rice”.
Over roughly 68,000 sequences, “fluorescence intensity (a.u.)” has its median near 9,100; the highest 2% begin near 16,000. The sample holds the highest values, similar sequences and a random draw of the others, so the mix is not that of the screen.

Each sequence was assayed against OsWRKY34 (Oryza sativa, UniProt Q0JBA9 1-250) (assay: protein-binding microarray (RPBM); PBS, 2% BSA, 51.3 ng/ul salmon testes DNA, 50 uM zinc acetate, 200 nM TF, 25 C, 1 h; high values mean tight binding). Settings: protein: recombinant; tags: N-terminal polyhistidine and DsRed monomer fusion (pET32a); label: CyDye5-dUTP incorporated in the synthesized complementary strand; 3' TTTTT single-stranded linker to array surface; dsDNA, one strand shown.
OsWRKY34, sequence (Q0JBA9 entry or part of it): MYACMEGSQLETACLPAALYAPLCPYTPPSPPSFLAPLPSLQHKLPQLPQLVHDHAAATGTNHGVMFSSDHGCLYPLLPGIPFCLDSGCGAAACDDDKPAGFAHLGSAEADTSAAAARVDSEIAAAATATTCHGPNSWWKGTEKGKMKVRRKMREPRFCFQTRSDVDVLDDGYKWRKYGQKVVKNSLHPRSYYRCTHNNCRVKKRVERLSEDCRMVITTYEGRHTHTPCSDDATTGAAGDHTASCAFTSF
In short: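 Binding signal is defined as the fluorescence intensity of each feature in arbitrary units, read on an Axon 4000B scanner. Transcription factors with N-terminal polyhistidine and DsRed fusions came from E. coli BL21-CodonPlus and were purified on Ni–NTA. They were incubated at 200 nM for 1 h at 25 °C on a custom Agilent array that had been made double-stranded with Cy5-dUTP, with 50 µM zinc acetate present, and the array was washed.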
For “TTCTTTCCGTTGTGCTTGCTGCTTTTCTCTACTACCTTTTCGGAGTCACCTAGTGCAG”, the binding signal was 9900 fluorescence intensity (a.u.).
With “GCACAGTGGGAGGCCCGCGTTCTTTTTTTTTCGCCGGTTTCGGAGTCACCTAGTGCAG” the binding signal was 10000 fluorescence intensity (a.u.).
In the case of “CCACTCTCCGGCGCACCTATTTTCCATTTATATATATATGCGGAGTCACCTAGTGCAG”, the binding signal is reported as 9670 fluorescence intensity (a.u.).
In the case of “CCGTTTCCTTTGCTGGTTGTGTTTTGTGCTTGCATTCATGCGGAGTCACCTAGTGCAG”, the binding signal is reported as 12400 fluorescence intensity (a.u.).
For “TTTCTTGATTAGGGTTTGAATTCATATTACTAACTTTCCTCGGAGTCACCTAGTGCAG”, the binding signal was 8450 fluorescence intensity (a.u.).
In the case of “AAATGTGCTAAAAAGTCAACGGTGTCAAACATTTCGAAATCGGAGTCACCTAGTGCAG”, the binding signal is reported as 16400 fluorescence intensity (a.u.).
“AATTAGTTCCTGGACTTTGTGTATTACTAGTACTACTCCACGGAGTCACCTAGTGCAG” was tested, and the binding signal was 8570 fluorescence intensity (a.u.).
For “GATGCGCGCGAACGGAGACGACGGGGTAGGGTGGGGAGGGCGGAGTCACCTAGTGCAG”, the binding signal was 12300 fluorescence intensity (a.u.).
For “CCCGCGTCTCGGCCCTCTCCGTCCTCGTTGCTTCCGACGCCGGAGTCACCTAGTGCAG”, the binding signal was 8780 fluorescence intensity (a.u.).
In the case of “AAAATGTTGTTTTTTTCTTCACTTTTGTTTTCCTTTTTTTCGGAGTCACCTAGTGCAG”, the binding signal is reported as 9300 fluorescence intensity (a.u.).
For “TCTTCGCAACTCCAAACTTCCCGAGCATCTTATCTTTGCACGGAGTCACCTAGTGCAG”, the binding signal was 8990 fluorescence intensity (a.u.).
With “CTCGCCATCTCTGCCGCCGGTCCGCCGCCTCGCTCGCTCGCGGAGTCACCTAGTGCAG” the binding signal was 9470 fluorescence intensity (a.u.).
With “GGCAGATGTGGACGGAGGGAGGGAGGGAGGGAGAGGGGCACGGAGTCACCTAGTGCAG” the binding signal was 17100 fluorescence intensity (a.u.).
For “CTTGGGCGTCTTGTGTTTGTGGGTGAGGTAGCCAGCTGCCCGGAGTCACCTAGTGCAG”, the binding signal was 9910 fluorescence intensity (a.u.).
“CACTAGGTGAGCAATTTTGTTACCACGTCCATGTGCTGATCGGAGTCACCTAGTGCAG” was tested, and the binding signal was 8810 fluorescence intensity (a.u.).
In the case of “TTGGTAGAGTTGTCCGTTTGGATTTTGGCCTCCCTTTTTTCGGAGTCACCTAGTGCAG”, the binding signal is reported as 8380 fluorescence intensity (a.u.).
With “TTTTCTCACATGTTTGACCATTCGTCTTATTCAAAAATTTCGGAGTCACCTAGTGCAG” the binding signal was 9990 fluorescence intensity (a.u.).
“TTTTGCAAAGCATTCCTCGCGCTTTCAGCTAATTACGCATCGGAGTCACCTAGTGCAG” was tested, and the binding signal was 8500 fluorescence intensity (a.u.).
With “CCCCTGTTTCTCGGTTCTTTCGCTCGCCTTCTAGGCCCAACGGAGTCACCTAGTGCAG” the binding signal was 11400 fluorescence intensity (a.u.).
For “GTTGATTTTTTTTAAATATGTTTGACCGTTCGTCTTATTCCGGAGTCACCTAGTGCAG”, the binding signal was 8600 fluorescence intensity (a.u.).
For “TTTCCACCGTTTGGCGTTTGGGTAGGGTTGGGATGGGATGCGGAGTCACCTAGTGCAG”, the binding signal was 17200 fluorescence intensity (a.u.).
With “CGCTGACCACGTTGACCATCTTCCATTTCTTCCCCTCGCCCGGAGTCACCTAGTGCAG” the binding signal was 18600 fluorescence intensity (a.u.).
“TGTTTGCTGCTGCTGCTGCTCTGCTTTTCTCTTTTTTCTTCGGAGTCACCTAGTGCAG” was tested, and the binding signal was 9490 fluorescence intensity (a.u.).
In the case of “GAAGGAGAAGGAGAGGGGAGGGGCTGACGGGTGGGGTCCACGGAGTCACCTAGTGCAG”, the binding signal is reported as 14000 fluorescence intensity (a.u.).
With “TCGCGACCTCTCATCTATCGATCTTTGCATACATATATATCGGAGTCACCTAGTGCAG” the binding signal was 17800 fluorescence intensity (a.u.).
In the case of “AGTGGTGATCGCCGCGGTTGGGTTTCTTGGATTGGGCTGTCGGAGTCACCTAGTGCAG”, the binding signal is reported as 8720 fluorescence intensity (a.u.).
With “ACTGTGGTTTCTAGTGGGTTTTATTATTTTATAATTTGTACGGAGTCACCTAGTGCAG” the binding signal was 8480 fluorescence intensity (a.u.).
“CCTCGTACGTGTTGGTGTTGCCAAGCCCAAGCCAGTAGTACGGAGTCACCTAGTGCAG” was tested, and the binding signal was 8990 fluorescence intensity (a.u.).
With “TGGAGTGGAGTTTCGATAGGTGTGGCGGGGAGGGAGGGAGCGGAGTCACCTAGTGCAG” the binding signal was 19800 fluorescence intensity (a.u.).
With “GGTTCTTTGTTTCCGTTTGCTTTACCATTTTTGTTCCTTTCGGAGTCACCTAGTGCAG” the binding signal was 10000 fluorescence intensity (a.u.).
For “CCCTAAATATTTGACACCGTTGACTTTTTTAAATATGTTTCGGAGTCACCTAGTGCAG”, the binding signal was 39600 fluorescence intensity (a.u.).
“CTGCAATCTAGCCATCTGTTATCTATCCATGCATCGATGTCGGAGTCACCTAGTGCAG” was tested, and the binding signal was 8120 fluorescence intensity (a.u.).
For “CTATTGGCTCATACCTTTTTTCAGTGGCTGGGTGTAGGTTCGGAGTCACCTAGTGCAG”, the binding signal was 8840 fluorescence intensity (a.u.).
“AATCTACACTAATTCTTCTGGTCTACACATTAAGTTATGACGGAGTCACCTAGTGCAG” was tested, and the binding signal was 8670 fluorescence intensity (a.u.).
With “GCGGTTGGGTTTGTGTGGTTTTTTTTGAAGGCGGAGTTGTCGGAGTCACCTAGTGCAG” the binding signal was 12100 fluorescence intensity (a.u.).
“TCTTTCATACGGAATTCCTTTTCATTATTGGATGCCAGCTCGGAGTCACCTAGTGCAG” was tested, and the binding signal was 9330 fluorescence intensity (a.u.).
“CCCCACATCTTTTGCTAGCATGCCCCTACCCATTCATATTCGGAGTCACCTAGTGCAG” was tested, and the binding signal was 10500 ± 300 fluorescence intensity (a.u.).
“TACGCTGTGATCCCCGTCTTCAATTTCTCGTTCGCTCTCACGGAGTCACCTAGTGCAG” was tested, and the binding signal was 12800 fluorescence intensity (a.u.).
With “TGACAGTGTGATGTGCTTGTTCGCTCTGATTTGATTTTGGCGGAGTCACCTAGTGCAG” the binding signal was 8050 fluorescence intensity (a.u.).
For “GCAGCATCACTCCATGTTCTCTCTTCCTACTCTCCATACTCGGAGTCACCTAGTGCAG”, the binding signal was 16800 fluorescence intensity (a.u.).
For “TCTTCTTCTTGTTGTTCTTGTTCTTTCTTCTTCCCCTTTTCGGAGTCACCTAGTGCAG”, the binding signal was 18800 fluorescence intensity (a.u.).
“ACTTTGCTGCCTATTGTAGATTTGTTATAACGTAGTTACTCGGAGTCACCTAGTGCAG” was tested, and the binding signal was 10400 fluorescence intensity (a.u.).
